Test results as given in PubChem BioAssay (NCATS).
Several values for one entry are separate records, joined by “and”; a condition that tells them apart may be missing. Equal values may be shown once. Records with an inconclusive call do not appear. Some structures have more than one record in an assay (separate samples or runs), and their calls can disagree. Activity calls are given as the source filed them. Unless noted, calls come from the whole dose curve; as a rule, active = well fitted curve in the direction sought with a large enough effect; inconclusive = small, poorly fitted or top-dose-only effect, or another doubt; inactive = no such curve, though single readings can be large; an effect the other way counts as inactive or inconclusive.

Experiments:
[1] = Cell Viability - N2a (AID 540); conditions: N2a mouse neuroblastoma cell viability; activity change, negative = cytotoxicity: at 92.2 µM (top of the series);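 note: plate controls were DMSO alone for no effect and tamoxifen control for full effect; nearly all actives have a fitted effect of over 45% in size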
Procedure, shortened: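 First, 1500 N2a cells per well incubate 5 hr at 37 °C; next, compounds are added and incubated 40 hr at 37 °C; finally CellTiter-Glo is added and luminescence read after 20 min, with AC50 derived by Hill modeling.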

[2] = Cell Viability - Renal Proximal Tubule (AID 545); conditions: renal proximal tubule cells viability, primary cells of rat origin; activity change, negative = cytotoxicity: at 91.7 µM (top of the series);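 note: 0% = DMSO only and -100% = 100 µM tamoxifen; nearly all actives have a fitted effect of over 40% in size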
Procedure, shortened: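 Rat renal proximal tubule primary cells, 1000/well, exposed to compounds for 40 hr at 37 °C in complete medium; cellular ATP read by CellTiter-Glo luminescence. AC50 from concentration-response fitted with standard Hill equation.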

[3] = Cell Viability - LYMP2-003 (AID 965);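 note: cells exposed to compounds for 24 h before reading; nearly all actives have a fitted effect of over 50% in size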; note: potency is the fitted concentration of half-maximal effect;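 for activity change, negative = cytotoxicity: 0% = DMSO only and full effect = 92 µM tetraoctylammonium bromide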
Procedure, shortened: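 Human lymphoblastoid LYMP2-003 cells, 2500/well, exposed to compounds for 24 h at 37 C in complete medium. Viability read as intracellular ATP by CellTiter-Glo luminescence; AC50 from Hill-equation fits of qHTS concentration-response data.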

[4] = Cell Viability - LYMP2-021 (AID 974);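 note: compound exposure lasts 24 hours at 37 °C; nearly all actives have a fitted effect of over 55% in size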; note: potency is the fitted concentration of half-maximal effect
Procedure, shortened: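 Concentration-response cytotoxicity in a human lymphoblastoid line: 24 hr treatment at 37 C in complete culture medium, tetraoctylammonium bromide as positive control, luminescent ATP quantitation as viability measure.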

[5] = Cell Viability - LYMP2-012 (AID 982);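 note: cellular ATP by luciferase luminescence where a drop means cytotoxicity; cells exposed to compound for one day before reading; 0% = DMSO only and full loss = 92 µM tetraoctylammonium bromide; nearly all actives have a fitted effect of over 55% in size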
[6] = target: Estrogen receptor (Homo sapiens) (UniProt P03372); test: qHTS assay for small molecule antagonists of estrogen receptor alpha signaling (AID 588513; active = well fitted curve in the direction sought with a large enough effect in the signal ratio, with a control signal flat, not every such curve was filed as active; the % refers to the signal ratio; note: % is set by controls: 0 for no effect and ±100 for the full control effect)
Procedure, shortened: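 ER-alpha-UAS-bla GripTite HEK 293 cells in 2% charcoal/dextran-treated FBS medium; compounds titrated (1:2, duplicate), then stimulated with 0.5 nM 17-beta-estradiol for 18 h at 37C. CCF4 beta-lactamase fluorescence; Hill-fit IC50 and efficacy.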

[7] = target: Bile acid receptor (Homo sapiens) (UniProt Q96RI1); test: qHTS assay for small molecule antagonists of farnesoid X receptor signaling (AID 588526; calls by dose curve; note: % is set by controls: 0 for no effect and ±100 for the full control effect)
Procedure, shortened: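 Antagonist mode: titrated compounds tested against chenodeoxycholic acid stimulation (normalized to 50 uM CDCA and DMSO) in GeneBLAzer HEK293T cells for 16 h. Beta-lactamase read by CCF4 fluorescence; IC50 from Hill fits.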

[8] = target: Glucocorticoid receptor (Homo sapiens) (UniProt P04150); test: qHTS assay for small molecule antagonists of glucocorticoid receptor signaling (AID 588533; active = well fitted inhibition curve with a large enough effect in the signal ratio, with a control signal flat, not every such curve was filed as active; the % refers to the signal ratio; note: potency is the fitted concentration of half-maximal effect)
Procedure, shortened: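 Antagonist-mode qHTS: compound titrations added to GRE-bla HeLa cells, then dexamethasone 2 nM final; 18 h, 37 C. CCF4 FRET fluorescence normalized to dexamethasone and DMSO; IC50 from Hill fit.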

[9] = target: Peroxisome proliferator-activated receptor gamma (Homo sapiens) (UniProt P37231); test: qHTS assay for small molecule agonists of peroxisome proliferator-activated receptor gamma signaling (AID 588536; active = well fitted curve in the direction sought with a large enough effect in the signal ratio, with a control signal flat, not every such curve was filed as active; the % refers to the signal ratio;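 note: 0% = DMSO basal wells and 100% = rosiglitazone at 2 µM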)
Procedure, shortened: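 Test agents, titrated, stimulated HEK293 UAS-bla cells overnight (16 h, 37 C). Substrate CCF4 was then added for two hours at room temperature before fluorescence reading.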

[10] = target: Vitamin D3 receptor (Homo sapiens) (UniProt P11473); test: qHTS assay for small molecule antagonists of vitamin D receptor signaling (AID 588541; calls by dose curve;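 note: receptor activated by calcitriol during compound treatment; % is set by controls: 0 for no effect and ±100 for the full control effect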)
Procedure, shortened: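 VDR-UAS-bla HEK293T cells in 2% charcoal-stripped FBS were stimulated with 1-alpha,25-dihydroxyvitamin D3 (3 nM final) plus compound for 16 h at 37 C. The beta-lactamase CCF4 readout was normalized to 50 nM agonist and DMSO, and Hill fits gave IC50.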

[11] = qHTS assay for small molecule agonists of the antioxidant response element (ARE) signaling pathway (AID 651741; active = well fitted activation curve with a large enough effect in the signal ratio; the % refers to the signal ratio; note: potency is the fitted concentration of half-maximal effect; for activation: % of control where 0% means no effect)
Procedure, shortened: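 HepG2 ARE-bla cells plated at 2,000 cells/well and incubated 5 h at 37 C/5% CO2 received 23 nL compound in DMSO. After 16 h at 37 C, LiveBLAzer B/G FRET substrate was applied for 2 h at room temperature and fluorescence read.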

[12] = target: Mitogen-activated protein kinase 10 (Mus musculus) (UniProt Q61831); test: JNK3 AlphaScreen Assay (AID 530; active = well fitted curve in either direction with a large enough effect, not every such curve was filed as active;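 note: kinase came from lysate of stimulated human HepG2 cells; signal reports phosphorylation of biotinylated GST-cJun 1-79 at Ser73 with 10 µM ATP; % is set by controls: 0 for no effect and ±100 for the full control effect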)
Procedure, shortened: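 qHTS format: compounds tested as titrations against IL-1beta/TNF-alpha-activated HepG2 lysate JNK3 with biotin-GST-cJun substrate and 10 uM ATP at room temperature. Loss of anti-phospho-cJun AlphaScreen signal indicates inhibition.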

[13] = Cell Viability - NIH 3T3 (AID 541); conditions: NIH 3T3 cell viability, qHTS; activity change, negative = cytotoxicity: at 92.2 µM (top of the series); note: nearly all actives have a fitted effect of over 25% in size; note: potency is the fitted concentration of half-maximal effect;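 for activity change, negative = cytotoxicity: plate controls were DMSO alone for no effect and tamoxifen positive control for full effect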
Procedure, shortened: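 AC50 values reflect concentration-dependent loss of intracellular ATP in NIH 3T3 cells after 40 hr treatment in complete culture medium, quantified by luciferase-based luminescence.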

[14] = target: Estrogen receptor (Homo sapiens) (UniProt P03372); test: qHTS assay for small molecule agonists of estrogen receptor alpha signaling (AID 588514; calls by dose curve;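 note: 0% = vehicle only and 100% = reference agonist; nearly all actives have a fitted effect of over 70% in size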)
Procedure, shortened: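 Reporter-gene assay. […] controls beta-lactamase in HEK 293 GripTite cells; after 18 hrs with compound, CCF4 substrate is added for 2 hrs and fluorescence is read.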

[15] = qHTS assay for small molecule antagonists of peroxisome proliferator-activated receptor delta signaling (AID 588535); conditions: HEK293T PPARd-UAS-bla, beta-lactamase FRET ratio, 18 h; 460 nm channel;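 note: cells co-treated with a PPAR-delta agonist as stimulator during compound exposure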
Procedure, shortened: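 Cells were seeded at 4000 per well in assay medium containing 2% charcoal/dextran FBS and held 5 hrs at 37 C. Compounds were then added for 18 hrs. CCF4 substrate was applied for 2 hrs at room temperature before fluorescence reading.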

[16] = target: Peroxisome proliferator-activated receptor gamma (Homo sapiens) (UniProt P37231); test: qHTS assay for small molecule antagonists of peroxisome proliferator-activated receptor gamma signaling (AID 588537; active = well fitted inhibition curve with a large enough effect in the signal ratio, with a control signal flat, not every such curve was filed as active; the % refers to the signal ratio;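 note: reporter cells co-stimulated with 50 nM rosiglitazone agonist during compound treatment; % of control where 0% means no effect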)
Procedure, shortened: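 Step one: plate 3000 HEK293 UAS-bla cells per well in medium with 1% stripped serum and hold 6-6.5 h at 37 C. Step two: add compound and 50 nM agonist for 16 h. Step three: CCF4 loading, fluorescence read.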

[17] = qHTS assay to identify small molecules that stimulate interleukin-8 (IL-8) secretion (AID 651758; active = well fitted activation curve with a large enough effect in the signal ratio; the % refers to the signal ratio; note: potency is the fitted concentration of half-maximal effect; for activation: 0% is about no effect)
Procedure, shortened: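 THP-1 cells (2000/well) exposed to compound 16 h at 37 C; secreted IL-8 then detected by HTRF with cryptate- and XL665-labelled anti-IL-8 antibody pair after 1-3 h at room temperature.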

[18] = qHTS assay for small molecule agonists of the antioxidant response element (ARE) signaling pathway measured by Nrf2-dependant transcriptional activity - cell viability counter screen (AID 720653; active = well fitted curve in the direction sought with a large enough effect in the repeat runs; an effect the other way counts as inactive or inconclusive; note: % is set by controls: 0 for no effect and ±100 for the full control effect); conditions: ARE-bla HepG2 viability, CellTiter-Glo ATP luminescence, 16 h; max response: stronger effect = lower value
Procedure, shortened: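 ARE-bla HepG2 cells treated with compounds for 16 h at 37C; this counter screen measures viability as intracellular ATP by CellTiter-Glo luminescence after 30 min at room temperature.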

[19] = target: Retinoic acid receptor RXR-alpha (Homo sapiens) (UniProt P19793); test: qHTS assay for small molecule agonists of retinoid X receptor alpha signaling (AID 588544; calls by dose curve;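 note: 0% = DMSO basal wells and 100% = reference agonist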)
[20] = target: Tumor necrosis factor (Homo sapiens) (UniProt P01375); test: qHTS assay to identify small molecules that stimulate Tumor Necrosis Factor-alpha (TNF-alpha) secretion (AID 651757; active = well fitted curve in the direction sought with a large enough effect in the signal ratio; the % refers to the signal ratio; note: 0% is about no effect)
Procedure, shortened: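 Secreted TNF-alpha from compound-treated THP-1 cells (17 hrs, 37 C) was quantified with a homogeneous time-resolved fluorescence antibody assay.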

Sequence of Retinoic acid receptor RXR-alpha (Homo sapiens) (P19793 whole entry, looked up): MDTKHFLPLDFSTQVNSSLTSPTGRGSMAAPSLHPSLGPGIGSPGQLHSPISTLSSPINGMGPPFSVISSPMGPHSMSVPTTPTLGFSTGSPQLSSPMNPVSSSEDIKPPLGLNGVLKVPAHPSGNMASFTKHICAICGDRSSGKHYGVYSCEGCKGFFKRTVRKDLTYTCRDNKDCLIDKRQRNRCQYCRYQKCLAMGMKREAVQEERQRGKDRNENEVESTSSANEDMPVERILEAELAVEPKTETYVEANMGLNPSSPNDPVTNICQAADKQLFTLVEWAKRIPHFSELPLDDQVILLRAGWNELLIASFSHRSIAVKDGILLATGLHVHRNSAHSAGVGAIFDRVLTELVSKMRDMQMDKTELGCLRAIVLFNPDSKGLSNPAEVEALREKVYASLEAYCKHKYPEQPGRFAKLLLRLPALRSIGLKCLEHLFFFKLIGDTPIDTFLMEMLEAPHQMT
Sequence of Peroxisome proliferator-activated receptor gamma (Homo sapiens) (P37231 whole entry, looked up): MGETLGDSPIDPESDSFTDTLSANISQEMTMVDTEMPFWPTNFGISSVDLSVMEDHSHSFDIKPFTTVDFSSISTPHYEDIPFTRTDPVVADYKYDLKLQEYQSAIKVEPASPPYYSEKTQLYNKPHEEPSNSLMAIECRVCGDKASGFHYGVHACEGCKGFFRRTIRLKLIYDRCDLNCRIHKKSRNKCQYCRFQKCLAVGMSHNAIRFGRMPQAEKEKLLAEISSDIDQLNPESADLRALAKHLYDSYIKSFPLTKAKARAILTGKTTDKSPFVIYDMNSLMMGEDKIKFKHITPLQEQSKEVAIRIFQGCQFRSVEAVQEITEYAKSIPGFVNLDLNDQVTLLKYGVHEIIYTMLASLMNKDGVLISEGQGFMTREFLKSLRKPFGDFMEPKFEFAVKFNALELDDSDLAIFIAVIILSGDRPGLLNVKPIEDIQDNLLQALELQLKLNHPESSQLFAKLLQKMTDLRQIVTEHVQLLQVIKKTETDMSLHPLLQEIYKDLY
Sequence of Bile acid receptor (Homo sapiens) (Q96RI1 whole entry, looked up): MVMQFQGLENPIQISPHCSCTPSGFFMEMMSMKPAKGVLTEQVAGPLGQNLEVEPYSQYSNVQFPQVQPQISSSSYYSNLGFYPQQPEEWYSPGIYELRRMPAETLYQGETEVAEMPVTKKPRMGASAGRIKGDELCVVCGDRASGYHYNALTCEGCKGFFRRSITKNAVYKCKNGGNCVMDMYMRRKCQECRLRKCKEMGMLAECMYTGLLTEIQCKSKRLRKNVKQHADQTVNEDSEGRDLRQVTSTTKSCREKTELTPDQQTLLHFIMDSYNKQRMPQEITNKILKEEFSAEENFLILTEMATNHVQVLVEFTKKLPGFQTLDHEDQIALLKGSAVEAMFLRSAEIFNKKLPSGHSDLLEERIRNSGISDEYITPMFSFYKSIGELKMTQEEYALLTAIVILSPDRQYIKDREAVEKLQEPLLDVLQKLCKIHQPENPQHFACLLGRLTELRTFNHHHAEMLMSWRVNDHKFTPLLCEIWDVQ
Sequence of Glucocorticoid receptor (Homo sapiens) (P04150 whole entry, looked up): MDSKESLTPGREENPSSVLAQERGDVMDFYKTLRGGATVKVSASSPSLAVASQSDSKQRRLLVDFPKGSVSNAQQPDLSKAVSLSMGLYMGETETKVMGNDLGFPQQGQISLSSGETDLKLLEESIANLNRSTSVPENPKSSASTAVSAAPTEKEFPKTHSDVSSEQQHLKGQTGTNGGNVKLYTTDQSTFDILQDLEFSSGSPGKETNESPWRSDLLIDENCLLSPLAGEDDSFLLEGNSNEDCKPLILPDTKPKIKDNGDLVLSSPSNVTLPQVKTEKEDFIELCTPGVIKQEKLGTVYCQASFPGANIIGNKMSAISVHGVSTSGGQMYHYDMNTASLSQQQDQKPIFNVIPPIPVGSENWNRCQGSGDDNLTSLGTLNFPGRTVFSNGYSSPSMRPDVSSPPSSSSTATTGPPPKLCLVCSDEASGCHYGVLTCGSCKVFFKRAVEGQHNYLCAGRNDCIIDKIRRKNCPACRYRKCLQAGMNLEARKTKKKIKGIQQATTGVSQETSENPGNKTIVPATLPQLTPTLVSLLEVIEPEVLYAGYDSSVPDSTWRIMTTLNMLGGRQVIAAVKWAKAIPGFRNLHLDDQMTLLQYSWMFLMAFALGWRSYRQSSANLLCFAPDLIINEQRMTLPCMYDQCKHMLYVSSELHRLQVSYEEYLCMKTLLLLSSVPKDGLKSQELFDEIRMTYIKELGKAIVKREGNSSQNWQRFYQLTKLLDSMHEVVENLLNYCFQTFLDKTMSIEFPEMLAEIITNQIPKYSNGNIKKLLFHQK
Sequence of Tumor necrosis factor (Homo sapiens) (P01375 whole entry, looked up): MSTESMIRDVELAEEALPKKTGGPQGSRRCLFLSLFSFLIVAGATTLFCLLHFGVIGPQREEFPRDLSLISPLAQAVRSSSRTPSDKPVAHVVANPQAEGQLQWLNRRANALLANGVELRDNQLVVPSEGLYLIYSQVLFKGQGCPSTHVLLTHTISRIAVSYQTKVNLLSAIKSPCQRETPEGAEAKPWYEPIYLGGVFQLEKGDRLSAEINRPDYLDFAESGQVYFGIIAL
Sequence of Estrogen receptor (Homo sapiens) (P03372 whole entry, looked up): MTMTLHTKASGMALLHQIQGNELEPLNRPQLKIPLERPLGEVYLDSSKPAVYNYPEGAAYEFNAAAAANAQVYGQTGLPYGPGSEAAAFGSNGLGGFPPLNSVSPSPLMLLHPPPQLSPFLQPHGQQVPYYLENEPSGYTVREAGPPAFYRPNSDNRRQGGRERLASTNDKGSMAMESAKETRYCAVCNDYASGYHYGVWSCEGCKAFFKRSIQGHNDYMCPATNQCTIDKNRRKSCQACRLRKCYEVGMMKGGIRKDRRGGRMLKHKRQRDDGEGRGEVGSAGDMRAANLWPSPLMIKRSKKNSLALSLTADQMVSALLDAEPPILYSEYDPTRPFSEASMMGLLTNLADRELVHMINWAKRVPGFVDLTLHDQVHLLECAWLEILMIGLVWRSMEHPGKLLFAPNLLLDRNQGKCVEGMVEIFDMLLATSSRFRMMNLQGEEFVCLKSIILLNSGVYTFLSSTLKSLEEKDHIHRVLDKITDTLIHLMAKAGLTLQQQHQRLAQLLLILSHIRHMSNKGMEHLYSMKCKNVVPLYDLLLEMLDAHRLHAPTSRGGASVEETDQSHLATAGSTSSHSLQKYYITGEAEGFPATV
Sequence of Vitamin D3 receptor (Homo sapiens) (P11473 whole entry, looked up): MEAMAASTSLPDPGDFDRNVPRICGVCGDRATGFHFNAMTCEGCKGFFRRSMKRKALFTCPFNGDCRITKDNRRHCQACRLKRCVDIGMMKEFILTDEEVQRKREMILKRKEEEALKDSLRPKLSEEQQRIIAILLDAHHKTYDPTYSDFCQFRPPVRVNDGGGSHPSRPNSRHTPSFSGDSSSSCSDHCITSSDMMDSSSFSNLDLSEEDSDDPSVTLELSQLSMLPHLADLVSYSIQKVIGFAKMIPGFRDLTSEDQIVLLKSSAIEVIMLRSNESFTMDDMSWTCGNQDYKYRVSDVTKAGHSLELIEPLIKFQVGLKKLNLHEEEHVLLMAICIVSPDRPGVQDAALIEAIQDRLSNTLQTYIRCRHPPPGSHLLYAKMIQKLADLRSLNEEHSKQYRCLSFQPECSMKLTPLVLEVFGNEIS

Cc1cc(=O)oc2cc(O)cc(O)c12
active: Potency [11] 13.3 µM
inactive: activity change, negative = cytotoxicity [1] -0.482% | Potency [2] | Potency [3] | Potency [4] | Potency [5] | outcome [6] | Potency [7] | Potency [8] | outcome [9] | Potency [10]

CC(=O)Nc1cccc(C)c1
inactive: Potency [12] | activity change, negative = cytotoxicity [1] -6.73% | activity change, negative = cytotoxicity [13] -12.7% | Potency [2] | Potency [3] | outcome [6] | Potency [14] | Potency [8] | outcome [9] | Potency [16] | Potency [10] | Potency [11] | Potency [17] | max response [18] -7.75%
-12.4%: max response [15]

c1ccc2c(c1)ccc1ccccc12
active: activity change, negative = cytotoxicity [13] -132%
inactive: outcome [6] | Potency [14] | Potency [7] | Potency [8] | outcome [9] | Potency [16] | Potency [10] | Potency [19] | Potency [11] | Potency [20]
-5.89%: max response [15]

CC(C)COC(=O)COc1cc(Cl)c(Cl)cc1Cl
inactive: activity change, negative = cytotoxicity [13] -0.53% | Potency [2] | Potency [3] | Potency [5] | outcome [6] | Potency [14] | outcome [9] | Potency [16] | Potency [17] | max response [18] 7.92%
active: Potency [11] 42.2 µM
16.7%: max response [15]

OC1CCCCC1
23.6%: max response [15]
inactive: activity change, negative = cytotoxicity [1] -3.26% | activity change, negative = cytotoxicity [13] -12.6% | Potency [3] | Potency [4] | Potency [5] | outcome [6] | Potency [14] | outcome [9] | Potency [16] | Potency [10] | Potency [11] | Potency [20] | Potency [17] | max response [18] 16.5%

c1cc2c3c(c1)ccc1cccc(c13)C2
4.88%: max response [15]
inactive: activity change, negative = cytotoxicity [13] -13.2% | Potency [2] | Potency [3] | Potency [19] | Potency [20] | Potency [17] | max response [18] -4.5%

Oc1ccc(O)c2c(O)cccc12
inactive: Potency [12] | activity change, negative = cytotoxicity [1] -30.1% | activity change, negative = cytotoxicity [13] -29% | outcome [6] | Potency [14] | max response [18] -23%
active: Potency [11] 42.2 µM | Potency [17] 75 µM

O=C(O)/C=C/c1ccc(/C=C/C(=O)O)cc1
-11.1%: max response [15]
inactive: Potency [3] | Potency [4] | Potency [5] | Potency [8] | outcome [9] | Potency [11] | max response [18] -1.74%

C=Cc1cccc(C)c1
-23.4%: max response [15]
inactive: activity change, negative = cytotoxicity [13] 4.07% | Potency [2] | Potency [3] | Potency [4] | Potency [5] | outcome [6] | Potency [14] | Potency [8] | outcome [9] | Potency [16] | Potency [10] | Potency [19] | Potency [11] | Potency [17] | max response [18] 10.9%

C=C(C#N)C(=O)OCC
inactive: Potency [12] | activity change, negative = cytotoxicity [1] -3.66% | Potency [3] | Potency [4] | Potency [8] | outcome [9] | Potency [11]
-32.1%: max response [15]
active: activity change, negative = cytotoxicity [13] -117%

Nc1ccc(-c2ccc(N)c(O)c2)cc1O
inactive: Potency [12] | Potency [2] | outcome [6] | max response [18] 1.43%
active: activity change, negative = cytotoxicity [13] -88.2%

CCCCC(CC)COC(=O)COc1ccc(Cl)cc1Cl (stereo unspecified)
inactive: activity change, negative = cytotoxicity [1] 1.51% | activity change, negative = cytotoxicity [13] 0.559% | Potency [4] | Potency [5] | outcome [6] | Potency [14] | Potency [8] | outcome [9] | Potency [10] | Potency [19] | Potency [20]

CCc1ccc(C(c2ccc(CC)cc2)C(Cl)Cl)cc1
active: Potency [11] 66.8 µM
inactive: activity change, negative = cytotoxicity [13] -11.4% | Potency [3] | Potency [4] | Potency [5] | outcome [6] | Potency [14] | Potency [8] | Potency [10] | Potency [20] | max response [18] -5.77%

C1CCCNCC1
inactive: activity change, negative = cytotoxicity [13] -12.5% | Potency [2] | Potency [3] | Potency [4] | Potency [5] | outcome [6] | Potency [14] | Potency [8] | outcome [9] | Potency [11] | Potency [20] | max response [18] -5.98%
-36.7%: max response [15]

CC(=O)OC(C(=O)c1ccccc1)c1ccccc1 (stereo unspecified)
inactive: Potency [3] | outcome [6] | Potency [14] | Potency [7] | Potency [8] | outcome [9] | Potency [16] | Potency [19] | Potency [20] | Potency [17] | max response [18] -8.03%

C=CC(C)(O)CCCC(C)CCCC(C)CCCC(C)C (stereo unspecified)
4.15%: max response [15]
inactive: Potency [12] | activity change, negative = cytotoxicity [1] -17.1% | activity change, negative = cytotoxicity [13] -10.5% | Potency [3] | Potency [4] | outcome [6] | Potency [14] | outcome [9] | Potency [16] | Potency [10] | Potency [19] | Potency [11] | Potency [20]

CCCCC(CC)COP(=O)(OCC(CC)CCCC)OCC(CC)CCCC (stereo unspecified)
38.7%: max response [15]
inactive: Potency [12] | Potency [3] | Potency [4] | Potency [5] | Potency [8] | outcome [9] | Potency [16] | Potency [10] | Potency [19] | Potency [20]

Brc1cc(Br)c(Oc2cc(Br)c(Br)cc2Br)cc1Br
inactive: activity change, negative = cytotoxicity [13] -6.22% | Potency [2] | Potency [4] | Potency [5] | outcome [6]

Clc1nc2ccccc2nc1Cl
active: activity change, negative = cytotoxicity [13] -143%
inactive: Potency [12] | Potency [3] | outcome [6] | Potency [14] | Potency [8] | Potency [20] | max response [18] 0.874%

Brc1cc(Oc2cc(Br)c(Br)c(Br)c2Br)c(Br)c(Br)c1Br
14.5% and 36.5%: max response [15]
inactive: Potency [12] | Potency [3] | Potency [4] | Potency [5] | Potency [8] | Potency [16] | Potency [19] | Potency [11]

C=CC(=O)OCCCCCCOC(=O)C=C
35%: max response [15]
39.8 µM (active) and inactive: Potency [8]
inactive: Potency [12] | outcome [6] | Potency [7] | outcome [9] | Potency [16] | Potency [20] | max response [18] -16.8% and -7.99%
active: activity change, negative = cytotoxicity [1] -110% | Potency [13] 7.94 µM | Potency [3] 39.8 µM | Potency [4] 39.8 µM | Potency [11] 29.8 µM
